The text below walks through data of PubChem BioAssay AID2283197 (EPA ToxCast).

Calls of active or inactive are those of the source. How the source made its calls: active means hit-call score of the fitted dose curve at least 0.9, where 1 is the maximum; inactive means score below 0.9.

This test deals with human Protein Kinase D2 (PKD2), PRKD2 (gene 25865) (UniProt Q9BZL6). Put plainly: NVS_ENZ_hPKD2: NovaScreen (NVS) Enzymatic Assay for human Protein Kinase D2 (PKD2). On the procedure: NVS_ENZ_hPKD2 is a biochemical, single-readout assay that uses extracted gene-proteins in a cell-free assay. Measurements were taken 1 hour after chemical dosing in a 384-well plate.NVS_ENZ_hPKD2 is one of one assay component(s) measured or calculated from the NVS_ENZ_hPKD2 assay. It is designed to make measurements of enzyme activity, a form of enzyme reporter, as detected with fluorescence intensity signals by Fluorescence and electrophoretic mobility shift technology.Data from the assay component NVS_ENZ_hPKD2 was analyzed into 1 assay endpoint. This assay endpoint, NVS_ENZ_hPKD2, was analyzed in the positive analysis fitting direction relative to DMSO as the negative control and baseline of activity. Using a type of enzyme reporter, loss-of-signal activity can be used to understand changes in the enzymatic activity as they relate to the gene PRKD2. Furthermore, this assay endpoint can be referred to as a primary readout, because this assay has produced multiple assay endpoints where this one serves a enzymatic activity function. To generalize the intended target to other relatable targets, this assay endpoint is annotated to the kinase intended target family, where the subfamily is serine/threonine kinase.
Sequence of human Protein Kinase D2 (PKD2), PRKD2 (gene 25865) (Q9BZL6 whole entry, looked up): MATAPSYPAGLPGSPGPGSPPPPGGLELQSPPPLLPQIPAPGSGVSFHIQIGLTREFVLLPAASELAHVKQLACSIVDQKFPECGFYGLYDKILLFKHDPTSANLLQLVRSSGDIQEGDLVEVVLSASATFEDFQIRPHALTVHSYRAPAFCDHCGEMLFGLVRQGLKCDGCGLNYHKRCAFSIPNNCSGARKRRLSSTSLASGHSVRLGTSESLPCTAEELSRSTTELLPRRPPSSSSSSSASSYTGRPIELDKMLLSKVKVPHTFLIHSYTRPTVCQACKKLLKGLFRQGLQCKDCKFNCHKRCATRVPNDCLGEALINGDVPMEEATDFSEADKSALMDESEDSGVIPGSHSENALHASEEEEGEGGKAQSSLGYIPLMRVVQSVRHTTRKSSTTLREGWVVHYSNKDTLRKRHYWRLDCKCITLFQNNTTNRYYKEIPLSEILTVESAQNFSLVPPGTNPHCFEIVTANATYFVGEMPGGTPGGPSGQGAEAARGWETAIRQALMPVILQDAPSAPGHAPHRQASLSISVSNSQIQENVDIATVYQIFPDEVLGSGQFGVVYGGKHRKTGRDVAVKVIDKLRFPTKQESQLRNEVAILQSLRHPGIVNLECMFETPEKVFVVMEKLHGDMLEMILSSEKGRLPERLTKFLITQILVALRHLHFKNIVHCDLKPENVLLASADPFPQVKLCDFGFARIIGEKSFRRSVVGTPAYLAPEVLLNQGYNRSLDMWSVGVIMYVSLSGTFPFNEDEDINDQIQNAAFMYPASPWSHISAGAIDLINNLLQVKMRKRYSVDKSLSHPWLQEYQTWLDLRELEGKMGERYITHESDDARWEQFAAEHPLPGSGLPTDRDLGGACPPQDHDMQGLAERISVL
Binding assays used specific radioligands (tritiated, iodinated) with non-radioactive competitive displacement ligands in agonist or antagonist protocols (as indicated) and various reference compounds and inhibitors to titrate specific binding to receptors and transporters. Most enzyme assays (CYPs, kinases, phosphatases, proteases, HDACs) used recombinant protein and specific substrates (fluorescence mostly, some colorimetric and radioactive) and inhibitors, followed by a biochemical separation of substrate and product. All assays for the biochemical HTS were initially run in duplicate at a single concentration (10 uM for CYP450 assays and 25 uM for all others). Assay-chemical combinations meeting a pre-defined threshold (e.g., 30% inhibition and other criteria defined below) were then run in singleton concentration-response format with maximum concentration of 20 uM for CYPs and 50 uM for all others. Each assay was run with positive and negative controls, and concurrent controls on every plate. The follow-up (secondary) screen tested active chemical-pairs in concentration series, as well as a few additional assays not tested in the primary screen, some selected negative inactives, and several cases re-run in the concentration series for confirmatory purposes.

The term AC50 denotes the midpoint of the concentration-response curve, whichever way the signal moves. As to `Oc1ccc(Cl)cc1Cc1ccccc1`, the AC50 is 25 µM (active).
In the case of `O=C(Nc1ccccc1)Nc1ccnc(Cl)c1`, the call was inactive.
Take `COc1ccc(C(c2ccc(OC)cc2)C(Cl)(Cl)Cl)cc1`: the molecule was called inactive.
Same read-out and setting: the entry for `O=C(Nc1ccccc1)Nc1cnns1` is “inactive”.
